An excerpt weighted towards active compounds, which were near 1.8% of everything screened.
pAkt inh = blocks phosphorylation of Akt; Neuro2A IGF-stimulated pAkt S473 HTRF, 20 min; active compounds read low; AID 651550; activity change, % for hits at 50 µM; actives 0.32% (n = 360,000); in the data active means activity change below about -80%; inconclusive means mostly about -51% to -80%
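Single-point screen (50 µM final compound) in Neuro2A cells stimulated 20 min with 6 nM IGF at 37 deg C. After lysis, Ser473-phosphorylated Akt read by HTRF (ex 330 nm, em 615/665 nm) as the 665/615 ratio.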
CCT chaperon mod = modulators of cytosolic chaperonin (CCT/TRiC) activity | purified chaperonin ATPase assay, HTRF ADP detection, 30 min | activity change, % (concentration not given with the values), hits read low | actives 0.3% (n = 360,000); in the data active means activity change below about -30%
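TRiC at 40 or 20 nM final (batch-dependent) in 30 mM Tris pH 7.4, 100 mM KCl, 5 mM MgCl2, 1 mM DTT, with compound at single 76 uM and 10 uM ATP, 30 min at 37 deg C. ADP detected by HTRF Transcreener, 665/615 ratio.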
Mm-Cpn inhibitor = M. maripaludis TRiC chaperonin inhibition; purified Mm-Cpn ATPase, ADP Transcreener TR-FRET; actives 0.031% (n = 330,000); Potency, µM (highest dose often 76.9 µM), hits mostly inhibitors; AID 504842; further: nearly all actives have a fitted effect of over 80% in size
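Measured: ADP formation by purified Mm-CPN. Conditions: 25 nM protein, 10 uM ATP, Tris pH 7.4 with Mg2+, K+ and DTT, 37°C for 30 min. Detection: Transcreener HTRF after 30 min at room temperature.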
A-T KAP1 phos = potential ataxia-telangiectasia treatments restoring KAP-1 phosphorylation; F2112 A-T fibroblasts, KAP-1 phosphorylation AlphaLISA; neocarzinostatin DNA damage 30 min before lysis; Potency, µM (series often up to 57.5 µM), actives largely listed as activators; actives 0.19% (n = 320,000); further: nearly all actives have a fitted effect of over 45% in size
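ATM-like activity read as KAP-1 phosphorylation via AlphaLISA donor/acceptor antibody pairs after lysis and 6 hr at 25C. Cells were ATM-null patient fibroblasts (F2112, hTERT), dosed 60 min, then exposed to the DSB inducer NCS for 30 min.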
BRCA1 expr up = increases BRCA1 expression. MCF7-BRCA1-FFLuc reporter, luminescence, 48 h; response scale: scaled: vehicle 0%, 10 µM genistein 100%. Potency, µM (doses to about 46.1 µM), actives largely listed as activators. actives 1.1% (n = 380,000); further: nearly all actives have a fitted effect of over 80% in size
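First, MCF7-BRCA1-FFLuc cells (2000/well) attach for 2 h; next, compounds are pin-added and incubated 48 h at 37 °C; finally, luciferase reagent is added and luminescence read after 15 min.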
Hits are given with their value; n = inactive; u = inconclusive; x = not tested or not shown; [ ] = dose if it differs, or a comment. Unless noted, the call rests on the fitted dose curve; in most records, active means well fitted curve in the direction sought with a large enough effect; inconclusive means small, poorly fitted or top-dose-only effect, or another doubt; inactive means no such curve, though single readings can be large; an effect the other way counts as inactive or inconclusive.

SMILES	pAkt inh	CCT chaperon mod	Mm-Cpn inhibitor	A-T KAP1 phos	BRCA1 expr up
Cc1nn(-c2ccccc2)c(C)c1/C=N/NC(=O)CSc1nnc(SCc2ccccc2Cl)s1	n	n	n	x	13µM
Cc1cc(/C=C(\C#N)C(=O)Nc2ccccc2)c(C)n1-c1cccnc1	n	n	n	n	5.6µM
CCC(CO)NCc1ccc(OC2CCCC2)cc1 (stereo not given)	n	n	n	n	n
CN(N=O)c1ccc(/C=C/c2ccnc3ccccc23)cc1	x	x	x	x	n
COCC(C)NC(=O)c1cc(-c2cccc(OC)c2)on1 (stereo not given)	n	n	n	n	10µM
COc1ccc(-c2c(C(C)=O)c(C)nc3sc4c(c23)NC(c2ccccc2)NC4=O)cc1 (stereo not given)	-84.8%	n	n	n	n
Cc1ccc(O)c(CO)n1	n	n	n	n	n
O=C(Nc1ccc(SC(F)F)cc1)c1ccc(F)cc1	n	n	n	n	3.16µM
Cc1ccc(OCCCC(=O)Nc2nncs2)cc1	n	n	n	n	n
CSCc1ccc(C(=O)NCc2ccc(C)cc2)cc1	n	n	n	n	n
Clc1ccc(C2=NN(c3ccccc3)C(c3ccco3)C2)cc1 (stereo not given)	n	n	n	25.1µM	n
CC(=O)Nc1ccc(NC(=O)CSc2cn(CC(=O)N3CCOCC3)c3ccccc23)cc1	n	n	n	n	n
O=C1NC(=S)NC1=Cc1ccccc1O	n	n	x	x	n
Cc1cccc(-n2c(C)cc(/C=N\NC(=O)c3ccco3)c2C)c1	n	n	n	n	8.91µM
COc1cc(NC(=O)c2ccc3c(c2)OCO3)ccc1NC(=O)C(C)C	-115.0%	n	n	n	n
COc1ccc(C2=C(Nc3ccc(F)cc3)c3ccccc3C2=O)cc1	-137%	n	n	n	n
CCOc1ccc(C2C(C#N)=C(N)SC(N)=C2C#N)c(OCC)c1	-85.4%	n	u	n	n
CC(=O)Nc1nc(COc2ccccc2)cs1	n	n	n	n	10µM
CCCCNC(=O)C1(C)CCN1C(=O)c1cc(OC)ccc1Br (stereo not given)	n	n	x	x	n
Cc1ccc([N+](=O)[O-])cc1NC(=O)c1ccc(C(C)(C)C)cc1	n	n	n	n	n
O=C(Nc1nccs1)Oc1ccccc1	n	n	n	n	n
CC(C)(O)[C@H]1Cc2cc3ccc(=O)oc3cc2O1	n	n	n	n	u
O=C(CSc1ccccn1)Nc1ccc2ccccc2c1	x	x	n	n	x
O=[N+]([O-])c1ccc2nc(NN=Cc3ccc(O)cc3)sc2c1	n	n	x	x	n
COc1ccc(/C=C/C(=O)Nc2ccccc2C(=O)N2CCCC2)cc1	x	n	n	n	n[1.84 µM]
SMILES	pAkt inh	CCT chaperon mod	Mm-Cpn inhibitor	A-T KAP1 phos	BRCA1 expr up
CN(CC(=O)Nc1ccc(F)c(F)c1F)C(=O)c1ccc(-n2cncn2)c([N+](=O)[O-])c1	n	n	n	n	n
CN(Cc1ccccc1)C(=O)COC(=O)c1c[nH]c2ccccc12	n	n	x	x	10µM
CC(=O)c1c(O)c(C)c(O)c2c1OC1=CC(=O)C(C(C)=O)C(=O)[C@@]12C (stereo not given in full)	n	n	n	n	n
O=C(CCc1ccccc1)Nc1ccc(Cl)cn1	n	-53	n	n	n
C=CCn1c(N)c(C(=O)Nc2ccc(C)cc2)sc1=S	n	n	n	n	1.3µM
CCCCCCCCCCCCCCCCOC(=O)N1CCN(/[N+]([O-])=N/Oc2ccc([N+](=O)[O-])cc2[N+](C)=O)CC1	x	x	x	x	n
O=C(Nc1ccc2c(c1)OCCO2)c1oc2ccccc2c1NC(=O)C1CC1	n	-45	n	n	n
Cc1ccc2c(CC(=O)Nc3sccc3C(N)=O)coc2c1	n	n	n	n	1.3µM
CC(=O)Nc1cccc(OCC(=O)Nc2sccc2C(N)=O)c1	n	n	n	n	4µM
CCOC(=O)c1c(-c2cccs2)csc1NC(=O)CN(CC)CC	x	n	n	n	n[1.84 µM]
Cc1ccc(N2C(=O)C3C4C=CC(C4)C3C2=O)cc1 (stereo not given)	n	n	n	n	n
c1ccc(CCc2nc3ccccc3[nH]2)cc1	n	n	n	n	6.3µM
O=[N+]([O-])c1ccccc1/C=C1\C=Cc2ccccc21	x	x	x	x	n
COc1cccc(N2CCN(CC(=O)Nc3nc4c(s3)CC(C)CC4)CC2)c1 (stereo not given)	-89%	n	n	n	n
O=[N+]([O-])c1ccc(Nc2nc(NCCN3CCOCC3)nc(Nc3ccc(Cl)cc3)n2)cc1	x	x	x	x	n
COCCNC(=O)c1cc(-c2cccc(OC)c2)on1	n	n	n	n	u
COc1ccc(/C=C/C(=O)Nc2ccccc2C(F)(F)F)cc1	n	n	n	n	3.2µM
O=C(CCNC(=O)C1CCN(S(=O)(=O)c2ccccc2)CC1)NCc1cccc(Cl)c1	x	-83	n	n	n
CN(C)S(=O)(=O)N1CCc2ccc(NC(=O)c3ccccc3Cl)cc2C1	n	n	n	n	n
CCCNC(=O)C1CC(c2cccc(F)c2)=NO1 (stereo not given)	n	n	n	n	n
O=C(Nc1ccc(Nc2ccccc2)cc1)c1ccccc1	n	n	x	x	3.55µM
N#C/C(=C\c1cccs1)C(=O)NCc1ccccc1	n	n	n	n	n
O=C1COc2ccc(OCc3ccc(F)cc3)cc21	n	n	n	n	2.82µM
CC(C)(C)c1ccc(NC(=O)c2ccccc2)c([N+](=O)[O-])c1	n	-41.4	n	n	u
CCC(=O)n1nc(-c2ccco2)nc1SCc1ccccc1	n	n	n	n	u
Cc1ccc(C(=O)Nc2nc3ccccc3s2)s1	n	n	u	n	n

Source: PubChem (National Center for Advancing Translational Sciences (NCATS))
